Reference: PubChem BioAssay AID1053144 (Broad Institute, 2014)
In all, about 3,400 compounds went through this assay and about 160 (4.7%) were called active.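 The calls were made as follows: active = fitted curve reaches 30% activation at a concentration no higher than the top valid tested dose, luminescence rising; inconclusive = no clear call, values can overlap the other calls; inactive = signal moving opposite to the expected increase, plus the rest.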 Not all results are given here. Results with a measured potency or affinity are listed apart.

Assay: TCF/LEF reporter activation in neural progenitors – cell-based, iPS-derived NPC, luciferase, Wnt3a, cherry-pick, dose response (AID 1053144);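 also: Wnt3a stimulus is conditioned medium from Wnt3a-transfected mouse L cells at 5% in well; 0% = neutral control wells and 100% = CHIR-99021 positive control wells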
Details: Wnt3a EC25, 24 h; series mostly up to 26 µM; activation: at the top concentration

activation, inactive:
Cc1ccc(C(=O)NC2=NCCS2)cc1 9.97%
COc1cccc(C(=O)NC2=NCCS2)c1 2.66%
Cc1cnc(C(=O)Nc2nnc(C(C)C)s2)cn1 7.46%
CCOC(=O)C1(NC(=O)C2(NC(=O)CN3C(=O)c4ccccc4C3=O)CCCC2)CCCC1 3.07%
O=c1c2ccccc2c(=O)n(-c2ccccc2)n1-c1ccccc1 0.139%
Cc1cccc(/C(N)=N/OC(=O)c2ccncc2)c1 6.69%
Cc1cccc(/C(N)=N/OC(=O)c2cccs2)c1 16.7%
CC(Sc1nncn1C)C(=O)Nc1ccc(N2CCCCC2)cc1 (centres undefined) 1.46%
O=C1c2ccccc2C(Nc2ccccc2)N1c1ccc(Cl)cn1 (centres undefined) 2.25%
COc1n[nH]c(C(=O)Nc2nc3ccccc3s2)c1[N+](=O)[O-] 13.5%
CN(C)S(=O)(=O)c1ccc(C(=O)NCCOc2ccccc2)cc1 11.9%
Cc1ccc(C(=O)CC(SCC(=O)O)c2ccc([N+](=O)[O-])cc2)cc1 (centres undefined) -14.7%
Cc1cc(C(=O)COC(=O)c2ccc(N)c([N+](=O)[O-])c2)c(C)n1Cc1ccc2c(c1)OCO2 5.38%
Cc1ccc2nc(NC(=O)c3ccc(Cl)s3)sc2c1 0.191%
Nc1nc(Nc2ccccc2)sc1C(=O)c1ccccc1 19.5%
Brc1ccc(-c2cn3ccccc3n2)cc1 14.5%
O=C(Nc1ccc(Cl)cc1)c1ccc(-c2ccccn2)s1 7.67%
O=C(NCc1ccccn1)Nc1cccc(Cl)c1 8.88%
CN(C)c1ccc(N=Nc2cccc(F)c2)cc1 3.61%
C(=N\NCc1ccccc1)/c1ccc2ncccc2c1 4.68%
CC(C)(CNC(=O)c1cccc(S(=O)(=O)N2CCCCC2)c1)N1CCOCC1 5.12%
Cc1ccc(CNC(=O)COC(=O)C2CCN(S(=O)(=O)c3cccs3)CC2)cc1 7.64%
Oc1[nH]c2ccccc2c1N=Nc1ccccc1 6.5%
O=C(N=Nc1c(O)[nH]c2ccccc12)c1ccc2c(c1)OCO2 5.2%
CCCCCn1c(CN2CCN(C(=O)c3ccco3)CC2)nc2c1c(=O)n(C)c(=O)n2C -1.47%
O=C(CSc1nnc2ccccn12)c1ccc(Cl)cc1 5.28%
Cc1nnc(SCC(=O)c2ccc(Cl)cc2)n(N)c1=O 4.61%
CCCCN(CC)C(=O)c1cc2cc3ccc(OC)cc3nc2o1 6.64%
Cc1ccc2nc(-c3ccc(NC(=O)CSc4nc(N)cc(=O)[nH]4)cc3)sc2c1 3.34%
CC1=CCC(C(=O)O)C(C(=O)Nc2ccc(-c3nc4ccc(C)cc4s3)cc2)C1 (centres undefined) 8.13%
Cc1ccc2nc(-c3ccc(NS(=O)(=O)c4ccc(F)c(F)c4)cc3)sc2c1 -0.027%
Cc1ccc(C2(C)NC(=O)N(CC(=O)Nc3ccc(-c4nc5ccc(C)cc5s4)cc3)C2=O)cc1 (centres undefined) 2.88%
Cc1ccc2nc(-c3ccc(NC(=O)COCC(=O)O)cc3)sc2c1 4.24%
Cc1cc(C)cc(N(CC(=O)Nc2ccc(-c3nc4ccc(C)cc4s3)cc2)S(C)(=O)=O)c1 -0.43%
